# Screening results: PubChem, National Center for Advancing Translational Sciences (NCATS)
# Only some compounds are listed: those with a hit (about 9.4% of all), similar ones and a draw of the others.
# ELG1 genotox – inducers of genotoxicity in HEK293T ELG1-luciferase cells; Potency, µM (titrated, usually from 46 µM), inactives show top-dose activity change, positive = activation, most hits filed as activators; HEK293T ELG1-luciferase reporter, luminescence, 16 h; hit rate 1.3% among 330,000; further: % of control where 0% means no effect; nearly all actives have a fitted effect of over 60% in size
#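 Screening used a luciferase reporter fused to human ELG1 in HEK293T cells. Luminescence was read on a CCD plate imager after 16 hr exposure and 30 min ONE-Glo incubation.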
# NPC1 promoter act – activators of NPC1 promoter; hit rate 2.4% among 320,000; Huh7 NPC1 promoter luciferase reporter, 24 h; Potency, µM (highest dose often 9.22 µM), for inactives: at the top dose activation, most hits filed as activators; AID 485313; further: % of control where 0% means no effect; nearly all actives have a fitted effect of over 60% in size
#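 Luciferase expression driven by the NPC1 promoter was measured in stably transfected Huh7 cells after a 24 h compound incubation, using a luciferase reagent and a luminescence read.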
# FLuc modulator – counter-screen for miR-21 project: firefly luciferase inhibitors or activators | hit rate 6.9% among 360,000 | purified FLuc, Km substrates, luminescence inhibition | P08659 | Potency, µM (titrated, usually from 57.5 µM), without a hit: at the top dose activity change, negative = inhibition, usual class: inhibitors;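 further: plate controls were vehicle for no effect and reference inhibitor for full effect; nearly all actives have a fitted effect of over 55% in size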
# Target sequence (P08659 whole entry, looked up): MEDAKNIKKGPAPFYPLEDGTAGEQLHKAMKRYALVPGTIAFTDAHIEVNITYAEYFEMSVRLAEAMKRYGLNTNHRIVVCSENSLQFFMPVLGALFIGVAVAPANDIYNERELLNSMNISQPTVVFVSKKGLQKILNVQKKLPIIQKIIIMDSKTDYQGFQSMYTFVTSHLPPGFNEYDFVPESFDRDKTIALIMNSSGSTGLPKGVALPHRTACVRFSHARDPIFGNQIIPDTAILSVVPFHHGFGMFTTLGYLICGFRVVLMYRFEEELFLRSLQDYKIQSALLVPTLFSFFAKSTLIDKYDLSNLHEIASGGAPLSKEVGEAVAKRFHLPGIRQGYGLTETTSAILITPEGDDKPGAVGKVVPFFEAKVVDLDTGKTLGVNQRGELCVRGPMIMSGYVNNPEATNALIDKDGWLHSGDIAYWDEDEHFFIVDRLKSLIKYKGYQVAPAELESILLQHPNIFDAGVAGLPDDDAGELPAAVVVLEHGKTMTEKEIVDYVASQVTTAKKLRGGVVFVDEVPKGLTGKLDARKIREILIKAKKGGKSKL
#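 Purified P. pyralis luciferase, 10 nM final, with Km-level 10 uM D-luciferin and 10 uM ATP in 50 mM Tris acetate pH 7.5, 10 mM Mg acetate, 0.01% Tween-20, 0.05% BSA; 6-point qHTS titration about 60 µM downward; luminescence read.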
# SMN2 splice enh – increases expression of the SMN2 splice variant | HEK293 SMN2-luciferase splicing reporter, luminescence, 30-36 h | hit rate 2.8% among 210,000 | Potency, µM (titrated, usually from 46.1 µM), for inactives: at the top dose activity change, positive = activation, hits mostly activators | AID 1458; further: % of control where 0% means no effect; nearly all actives have a fitted effect of over 55% in size
#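 HEK293 cells carry an SMN2 […]–luciferase reporter in which exon 7 inclusion puts luciferase in frame. Cells were plated 10-12 h before compound addition, then incubated 30-36 h at 37C. ONE-Glo luminescence was read; sodium butyrate at 4.5 mM final served as control.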
# Rab9 prom act – activators of Rab9 promoter; Huh7 Rab9 promoter-luciferase reporter, luminescence, 24 h; hit rate 2.8% among 320,000; Potency, µM (highest dose often 9.22 µM), inactives show top-dose activation, negative = inhibition, most hits filed as activators; further: % of control where 0% means no effect; nearly all actives have a fitted effect of over 60% in size
#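 Steps: seed 1500 Huh7 Rab9-luc cells per well, rest 2 h at 37 °C; add compound in DMSO; incubate 24 h; add luciferase reagent, 10 min ambient; read luminescence.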
# ELG1 DNA repair – inhibitors of ELG1-dependent DNA repair in HEK293T cells | AID 504467 | Potency, µM (doses to about 46.1 µM), for inactives: at the highest dose activity change, negative = inhibition, hits mostly inhibitors | hit rate 2.3% among 330,000 | HEK293T ELG1-luciferase reporter, luminescence, 16 h; DNA damage induced by 5-fluorouridine; further: on the % scale 0 is the no-effect control and ±100 the full control effect; nearly all actives have a fitted effect of over 55% in size
#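 Step one: seed 2,000 cells per well. Step two: pin-transfer compound or DMSO alongside 5-fluorouridine. Step three: incubate 16 hr, 37 °C, 5% CO2. Step four: add ONE-Glo, wait 30 min, read luminescence.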
# * hit, by the source's call; ? = inconclusive; · = no result given; [ ] = dose if it differs, or a comment. The call rests on the fitted dose curve; in most records, active means well fitted curve in the direction sought with a large enough effect; inconclusive means small, poorly fitted or top-dose-only effect, or another doubt; inactive means no such curve, though single readings can be large; an effect the other way counts as inactive or inconclusive. Potency means the concentration at half of the fitted maximal effect.
SMILES,ELG1 genotox,NPC1 promoter act,FLuc modulator,SMN2 splice enh,Rab9 prom act,ELG1 DNA repair
C/C(=N\NC(=O)CSc1nc2ccccc2o1)c1cccc(O)c1,1%,2%,-13%,·,1%,9%
O=C(O)CC(SCC(=O)Nc1ccc(Cl)c(S(=O)(=O)N2CCOCC2)c1)C(=O)O (centres undefined),0%,3%,0%,·,3%,?
CC(C)CC(=O)NCC(c1ccc2c(c1)OCO2)N1CCN(c2ccccc2F)CC1 (centres undefined),·,·,2%,·,·,·
O=C(Nc1ccc(F)c(F)c1)C1CCCN1S(=O)(=O)c1cccc2nsnc12 (centres undefined),·,·,5%,-16%,·,·
O=C(c1ccc(-c2ccc([N+](=O)[O-])cc2)o1)N1CCCCCCC1,11%,?,11µM*,·,?,?
COc1cccc(OC)c1C(=O)Nc1cccc(C(=O)Nc2cccc(C(=O)O)c2)c1,-2%,7%,9.5µM*,·,7%,-22%
COc1ccc(-c2cc(NCc3ccccn3)n3ncnc3n2)cc1,-4%,-1%,-3%,5%,-4%,-17%
O=C(NC(=S)Nc1ccc(Cl)cc1)c1ccccc1,22%,?,11µM*,·,?,?
Cc1nonc1CN(C)C(=O)c1cc(COc2ccc(F)cc2Cl)on1,9%,27%,?,·,19%,?
CC(C)Oc1cccc(-c2cc(C(=O)NN3CCOCC3)c3ccccc3n2)c1,-1%,-1%,13µM*,·,-2%[1.84 µM],-12%
COc1ccc(-n2nc(C(=O)NCC(=O)N3CCCCC3)c3ccccc3c2=O)cc1,1%,4%,3µM*,·,11%,?
Cc1[nH]nc(N=CC2=C(O)CC(C)(C)CC2=O)c1-c1ccccc1,18%,-4%,13µM*,-11%,0%,13%
Nc1ccc2c(c1)N1CCN=C1S2,1%,-4%,8%,5%,-4%,0%
CCCc1cc(-c2ccc3c(c2)COc2c4ccccc4nn2-3)on1,?,2.8µM*,1.1µM*,·,2.8µM*,?
Cc1ccccc1-c1nc(-c2cccnc2)no1,?,?,11µM*,?,?,?
C(=N\Nc1nc2ccccc2[nH]1)/c1cccs1,?,3.2µM*,3.8µM*,·,4µM*,?
O=C(Nc1ccccc1Br)c1ccc2nccnc2c1,0%,3.2µM*,6.7µM*,·,2µM*,?
Cc1ccc(NC(=O)Cn2ccn(-c3ccccc3)c(=O)c2=O)cc1,·,·,2%,·,·,·
COc1ccc(/C=C/C(=O)c2c(O)cc(C)oc2=O)c(OC)c1,16µM*,3.5µM*,1.3µM*,-34%,1.8µM*,?
Cc1nccc(-c2sc(-c3cccs3)nc2C)n1,?,-3%,15µM*,·,?,?
c1ccc2c(c1)[nH]c1c(N3CCC4(CC3)OCCO4)ncnc12,-12%,1%,1%,-73%,-11%,21µM*
Cc1ccsc1C(=O)Nc1ccccc1N1CCOCC1,-2%,6%,19µM*,6%,-6%,-1%
Cc1cc([N+](=O)[O-])ccc1NC(=O)Nc1ccc(F)cc1F,-11%,-3%,-2%,-35%,-1%,0%
NCCSCCC(=O)O,·,·,·,-5%[9.22 µM],·,·
O=C(Nc1ccccc1Cl)c1ccc2c(=O)n3c(nc2c1)CCC3,?,3.5µM*,11µM*,·,1.1µM*,?
O=C(NC1CCCCCC1)c1ccc(N2CCCC2=O)cc1,9.2µM*,4µM*,13µM*,13µM*,3.2µM*,?
Clc1nc2ccccc2nc1Cl,·,·,·,-4%,·,·
CCN(CC)c1ccc2cc(C(=O)NCc3ccc(F)cc3)c(=N)oc2c1,-11%,3%,17µM*,·,0%,?
